The values that follow come from PubChem BioAssay (NCI).

About 83,000 compounds went through this panel and 20% of them were active in at least one assay; those are over-represented in the sample as a whole.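 Treatment: one concentration, 48 hours, 96-well format. Scoring: percent growth, with anything below 10 considered active.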 Values without a mark were called inactive. The source made the active and inactive calls.

What all share (assay): NCI-60 one-dose screen, 48 h (100 = growth as untreated, 0 = no growth, -100 = all killed)
One assay deals with T-47D breast. As to conditions: 10 µM.
The test system of the next assay is BT-549 breast. Conditions: 10 µM.
The subject of the next assay is MDA-MB-435 melanoma. As to conditions: 10 µM.
A further assay relates to SW-620 colon. As to conditions: 10 µM.
For the next assay, the system named is MCF7 breast. Conditions: 10 µM unless noted.
A further assay relates to HCT-116 colon. As to conditions: 10 µM.
Another assay deals with HCC-2998 colon. As to conditions: 10 µM.
The next assay has as its system KM12 colon. Conditions: 10 µM.

As for `C/C(=C\c1cc(Cl)ccc1OCC(=O)O)[N+](=O)[O-]`, the growth with T-47D breast is 85.9%; in the assay with BT-549 breast, 117%; in the assay on MDA-MB-435 melanoma, 105%; with SW-620 colon, 114%; in the assay with MCF7 breast, 90.4%; in the assay on HCT-116 colon, 109%. Further, the growth in the assay with HCC-2998 colon was 111%; in the assay with KM12 colon, 105%.
`CC1CCCC(CC(N)=O)CC1` (centres undefined): the growth is 101% with T-47D breast; 116% in the assay on BT-549 breast; 104% in the assay with MDA-MB-435 melanoma; 105% with SW-620 colon; 103% in the assay on MCF7 breast; 98.4% in the assay on HCT-116 colon. The growth with HCC-2998 colon is 102%; with KM12 colon it was 107%.
Consider `O=[N+]([O-])c1ccc(/C=C/C=C/c2ccccc2)c(Cl)c1`, for which the growth is 74.3% with T-47D breast; 102% with BT-549 breast; 99.5% in the assay on MDA-MB-435 melanoma; 98.1% in the assay with SW-620 colon; 74.2% with MCF7 breast; 76.6% with HCT-116 colon. Moreover, the growth in the assay on HCC-2998 colon was 97.3%; in the assay on KM12 colon, 94.5%.
On to `Nc1ccccc1SC(CC(=O)c1ccccc1)c1c(Cl)cccc1Cl` (centres undefined), for which the growth is 69.4% in the assay with T-47D breast; 68% in the assay on BT-549 breast; 39.7% in the assay on MDA-MB-435 melanoma; 10.2% in the assay on SW-620 colon; 14.8% with MCF7 breast; -29.7% (active) with HCT-116 colon. The growth in the assay with HCC-2998 colon is 86.9%; in the assay on KM12 colon, 33.1%.
With `O=C(O)C(O)c1ccccc1` (centres undefined), the growth with T-47D breast was 95.1%; with BT-549 breast, 97.1%; in the assay on MDA-MB-435 melanoma, 108%; in the assay with SW-620 colon, 107%; in the assay on MCF7 breast, 99.1%; in the assay with HCT-116 colon, 96.7%. In addition, the growth in the assay with HCC-2998 colon is 103%; in the assay with KM12 colon, 99.3%.
For the molecule `CCN=c1cc2sc3cc(NCC)c(C)cc3nc-2cc1C`, the growth in the assay with T-47D breast is -1.96% (active); in the assay on BT-549 breast it was 36.4%; with MDA-MB-435 melanoma, -35.1% (active); in the assay with SW-620 colon it was 0.622% (active); in the assay with MCF7 breast, -11.5% (active); with HCT-116 colon, 7.17% (active). The growth in the assay on HCC-2998 colon is 30.7%; in the assay on KM12 colon, -1.68% (active).
As for `CCCCC1C(=O)N(c2ccccc2)N(c2ccccc2)C1=O`, the growth is 109% with T-47D breast; 98.8% with BT-549 breast; 108% in the assay on MDA-MB-435 melanoma; 106% with SW-620 colon; 115% in the assay with MCF7 breast; 102% in the assay on HCT-116 colon. Besides, the growth with HCC-2998 colon and with KM12 colon was 109% in each case.
Take `COc1cc(/C=C/C(=O)c2ccccc2)cc(OC)c1OC`: the growth in the assay with T-47D breast is 91.4%; in the assay with BT-549 breast, 72%; with MDA-MB-435 melanoma it was 13.7%; in the assay on SW-620 colon it was 12.3%; with MCF7 breast, 9.65% (active); with HCT-116 colon, 20.6%. Besides, the growth with HCC-2998 colon is 94.3%; in the assay with KM12 colon, 12.6%.
With `Cc1cccc(C(=O)N(C(C)C)C(C)C)c1`, the growth is 83.9% in the assay on T-47D breast; 105% in the assay with BT-549 breast; 106% with MDA-MB-435 melanoma; 96.4% with SW-620 colon; 98.9% in the assay with MCF7 breast; 94.7% in the assay with HCT-116 colon. Moreover, the growth was 109% with HCC-2998 colon and 104% in the assay on KM12 colon.
Regarding `O=[N+]([O-])c1ccc(N=Nc2ccccc2)cc1`, the growth is 87.4% in the assay on T-47D breast; 87.2% with BT-549 breast; 110% in the assay with MDA-MB-435 melanoma; 115% in the assay with SW-620 colon; 109% in the assay with MCF7 breast; 97.1% in the assay on HCT-116 colon. Further, the growth is 104% in the assay with HCC-2998 colon and 96.2% in the assay with KM12 colon.
`O=C1c2ccccc2C(=O)c2c1ccc(C(=O)O)c2[N+](=O)[O-]`: the growth was 105% in the assay on T-47D breast; 95.5% with BT-549 breast; 118% with MDA-MB-435 melanoma; 102% with SW-620 colon; 89.9% with MCF7 breast; 104% in the assay with HCT-116 colon. Besides, the growth with HCC-2998 colon was 106%; in the assay with KM12 colon, 101%.
On to `CCN(CC)C(=O)/C=C(/C)c1ccccc1`, for which the growth with T-47D breast is 102%; with BT-549 breast it was 94.5%; in the assay on MDA-MB-435 melanoma, 108%; in the assay on SW-620 colon, 102%; in the assay on MCF7 breast, 102%; in the assay on HCT-116 colon, 106%. Moreover, the growth in the assay on HCC-2998 colon is 88.6%; in the assay on KM12 colon, 111%.
In the case of `COC(=O)c1ccc(NC(=O)CCl)cc1`, the growth was 69.7% in the assay on T-47D breast; 67.9% with BT-549 breast; 73.8% in the assay with MDA-MB-435 melanoma; 76.6% with SW-620 colon; 58.3% with MCF7 breast; 70% with HCT-116 colon. The growth is 113% in the assay on HCC-2998 colon and 83.6% in the assay with KM12 colon.
Take `CCN(CC)c1ccc2nc3ccc(=[N+](CC)CC)cc-3oc2c1`: the growth in the assay with T-47D breast is -2.86% (active); in the assay on BT-549 breast, 48%; with MDA-MB-435 melanoma, -14.7% (active); in the assay with SW-620 colon, 6.33% (active); with MCF7 breast, -34.9% (active); with HCT-116 colon, -40.7% (active). The growth in the assay on HCC-2998 colon was 40.3%; in the assay on KM12 colon it was 4.22% (active).
Consider `O=C(CCNNC(=O)c1ccncc1)NCc1ccccc1`, for which the growth in the assay on T-47D breast is 94.4%; in the assay with BT-549 breast, 134%; in the assay on MDA-MB-435 melanoma, 95.7%; in the assay on SW-620 colon, 96%; with MCF7 breast, 89.9%; with HCT-116 colon it was 105%. The growth with HCC-2998 colon was 111%; with KM12 colon it was 97.5%.
`O=C(c1ccc(Cl)cc1)c1ccccc1Cl`: the growth in the assay with T-47D breast is 74.7%; in the assay with BT-549 breast, 91.7%; with MDA-MB-435 melanoma it was 106%; with SW-620 colon, 121%; in the assay on MCF7 breast, 95.7%; with HCT-116 colon, 87.9%. Besides, the figures for the growth in the assay with HCC-2998 colon and in the assay with KM12 colon were 92.6% and 119%, respectively.
For `CCCCCCCCO`, the growth with T-47D breast was 105%; in the assay on BT-549 breast, 107%; in the assay on MDA-MB-435 melanoma, 99.3%; with SW-620 colon it was 103%; in the assay with MCF7 breast it was 91.8%; in the assay on HCT-116 colon, 107%. The growth in the assay with HCC-2998 colon is 103%; in the assay on KM12 colon, 108%.
Turning to `O=C(O)C(c1ccccc1)C(O)c1ccccc1` (centres undefined), the growth in the assay on T-47D breast is 94.4%; in the assay with BT-549 breast, 110%; in the assay on MDA-MB-435 melanoma, 105%; with SW-620 colon, 106%; in the assay on MCF7 breast, 95.3%; in the assay on HCT-116 colon, 105%. Besides, the growth was 97.9% in the assay on HCC-2998 colon and 108% in the assay on KM12 colon.
